The record followed here is the OligoGym collection.
Also: reference of the scale not given here.

The first test addresses COQ9. The experiment in a line: pooled miR-30 sensor sort-seq; sequence = guide strand. The conditions noted are these: shRNA.
For the sequence TTCTGCTCATCTGAAGACCTTA, the sensor-assay potency score (higher = more potent) was -0.0401. The same measure, in the same setting: in the case of TATTAGGAACTGAAGAAGCAGC it was -1.33; in that of TCCTCTTCTAGCACACGTGTGA, -0.72; in that of TTTCAAAGCTCTTTCAATCTGT, 0.272. The sequence TAGTCCTCCTCCTCCTCGCCGC yielded a sensor-assay potency score (higher = more potent) of -1.01.

Consider TTGGTCTGGTATTAGGAACTGA, for which the sensor-assay potency score (higher = more potent) is -0.609.

Sequence ATCATCACCAGCTCTGTTGTGT yielded a sensor-assay potency score (higher = more potent) of -0.201. Turning to TATTAGCTCACTGCCATCCTTC, the sensor-assay potency score (higher = more potent) is -0.456. Still for that read-out and setting: in the case of TTCATTGCATCATTAACCCGGT it was 0.189; in that of TCTAGCACACGTGTGAGCCGGG, 0.25; in that of TTGTGTTGTAGATGGCAGCCAG, -0.498. The sequence TTTTCAATCACACAGTTGCAGT gave a sensor-assay potency score (higher = more potent) of -1.24.

Another test addresses CORIN. The description is as above. The conditions noted are these: shRNA.
Sequence TTATTCAGACTGTTGTTCGGGT had a sensor-assay potency score (higher = more potent) of 0.501. The same measure, in the same setting: as for TTGAACTTTCATACAATCGTGA, the figure is 0.765; as for ATGATCTTGATATACATCCAGA, -1.55.
